Assay results as given in the supplement of paper PMC5940239.

Assays:
[1] = system: Madurella mycetomatis MM55; conditions: 7 days
[2] = system: Madurella mycetomatis MM55; assay: IC90; higher = less potent; conditions: 7 days
[3] = system: Madurella mycetomatis MM55; assay: percent growth relative to solvent control; higher = less inhibition, active = 20 or less; conditions: 100 µM; 7 days

Row | SMILES | IC50 [1] [µM] | IC90 [2] [µM] | percent growth [3]
1 | COc1ccccc1OCCCCn1c(C2CC2)nc2ccccc21 | 52.1 | 92.7 | 2.84% (active)
2 | Cc1[nH]c2ccccc2c1C(c1cccs1)N1CCN(C)CC1 (stereo not given) | 12.7 | 47 | 4.92% (active)
3 | O=C(Nc1ccc(C(F)(F)F)c(C(F)(F)F)c1)c1cc(Cl)ccc1O | 1.45 | 3.8 | -2.39% (active)
4 | c1ccc(-c2cc(N3CCCCC3)c3ccccc3n2)nc1 | 60 | 92.4 | 0.766% (active)
5 | c1ccc(Oc2ccc(-c3cc(N4CCNCC4)[nH]n3)cc2)cc1 | 35.1 | 81.3 | 0.718% (active)
6 | CN1CCN(CCCOc2ncc(Nc3ncc(-c4ccc(C(F)(F)F)c(F)c4)nc3C(N)=O)cn2)CC1 | 25.7 | 85.2 | -0.0728% (active)
7 | CN1CCCC1CCO[C@](C)(c1ccccc1)c1ccc(Cl)cc1 (stereo not given in full) | 9.85 | 18.3 | -0.386% (active)
8 | O=C(C1CCN(c2cc(-n3cccc3)ncn2)CC1)N1CCc2ccccc2C1 | 62.1 | 91.5 | 3.17% (active)
9 | O=C(c1ccc(F)cc1)N(CCNc1ccccc1)c1ccccc1 | 66.8 | 100 | 6.35% (active)
10 | O=C(NC1CC1)c1ccc(N2CCOc3ccc(Cl)cc32)s1 | 34.5 | 51.8 | -2.78% (active)
11 | O=C(Nc1nnc(-c2ccc(Cl)cc2)o1)c1cccc(C(F)(F)F)c1 | 10.6 | 39.2 | 3.76% (active)
12 | O=C(Nc1nnc(-c2ccc(Cl)s2)o1)c1ccc(Cl)s1 | 54.3 | 93.7 | 3.26% (active)
13 | CCCCCCCCCCCCCCCCOP(=O)([O-])OCC[N+](C)(C)C | 59.3 | 90.8 | -0.857% (active)
14 | Cc1nc(-c2cccc(NCc3ccccc3)c2)[nH]c1C | 64 | 93.6 | 1.75% (active)
15 | CN1CCN(c2cc(-c3ccc(F)cc3)nc(-c3ccncc3)n2)CC1 | 37.1 | 91.2 | 2.98% (active)
16 | Cc1cnc(N2CCN[C@@H](Cc3ccccc3)C2)nc1Oc1ccc(-n2ccnc2)cc1 | 10.7 | 20.8 | 3.67% (active)
17 | CCC(Sc1nc2ccccc2o1)C(=O)Nc1nccs1 (stereo not given) | 37.1 | 56.5 | 0.757% (active)
18 | Nc1nccc2ccc(-c3ccc4nccn4c3)cc12 | 53.9 | 89.2 | -2.88% (active)

Row | SMILES | IC50 [1] [µM] | IC90 [2] [µM] | percent growth [3]
19 | c1coc(CNc2nc(N3CCCCC3)nc3ccccc23)c1 | 10.2 | 15.5 | 1.16% (active)
20 | COc1cc2ncnc(NC3CCN(Cc4ccccc4)CC3)c2cc1OC | 66.6 | 92.3 | -1.64% (active)
21 | COc1ccc(OC(C)C(=O)Nc2ccc(Cl)cc2C)cc1 (stereo not given) | 26.9 | 54.5 | 0.806% (active)
22 | COc1ccc(C2=NN(C3CCCCCC3)C(=O)[C@@H]3CC=CC[C@H]23)cc1OCCCCOc1ccc(-c2nn[nH]n2)cc1 | 18.6 | 53.5 | -1.09% (active)
23 | N#CCN(CCCCN1CCN(c2ccc(F)cc2)CC1)C(=O)OCc1ccccc1 | 64.3 | 93.7 | 1.57% (active)
24 | COc1ccc(OC)c(NCc2ccc3nc(N)nc(N)c3c2Cl)c1 | 2.3 | 4.7 | -0.467% (active)
25 | CN1CCCN(C(c2ccccc2)c2ccc(Cl)cc2)CC1 (stereo not given) | 10.2 | 18.6 | 2.74% (active)
26 | COc1ccc(-c2cc(NC(=O)c3ccc(F)cc3Cl)ccc2OC)cc1 | 31.4 | 53 | 19.5% (active)
27 | Cc1cccc(-c2nc(Nc3ccncn3)c3sccc3n2)n1 | 35.2 | 88.1 | 1.77% (active)
28 | CC(=O)Nc1ccc(-c2noc(CC3CCCN(Cc4cccc(F)c4C)C3)n2)cc1 (stereo not given) | 66.2 | 94.5 | 1.89% (active)
29 | CCCn1c(NC(=O)c2ccc3ccccc3n2)nc2ccccc21 | 3.7 | 9.85 | -3.5% (active)
30 | O[C@@H](c1cc(C(F)(F)F)nc2c(C(F)(F)F)cccc12)[C@H]1CCCCN1 | 38.8 | 71.5 | -1.36% (active)
31 | Cc1ccc2nc(Cl)c(CNCc3cccs3)cc2c1 | 37.5 | 54.5 | -0.463% (active)
32 | Cc1cc(C)nc(-n2nc(C)cc2Nc2ccccc2)n1 | 58.1 | 91.3 | -0.531% (active)
33 | COc1cccc(-c2nc3c(N4CCCC4)cccc3n2CC2CCCN2)n1 (stereo not given) | 37.4 | 84 | -0.727% (active)
34 | CCOc1ccc2cc(-c3nn(CC4CCN(C)CC4)c4ncnc(N)c34)ccc2c1 | 51.8 | 87.8 | -3.52% (active)
35 | c1csc(-c2cnc3sc(NCC4CCOCC4)nn23)c1 | 62.6 | 95.5 | 4.52% (active)
